In PubChem BioAssay (NCATS) one finds Potency data, which are given here for 19 compounds.

Structures are written as SMILES. Results filed as inconclusive are left out. Entries that show only a call come without a potency. Calls of active or inactive are those of the source. Calls follow the shape of the dose curve; as a rule, active = well fitted cell-killing curve with a large enough effect; inconclusive = small, poorly fitted or top-dose-only effect, or effect the other way; inactive = no such curve, though single readings can be large or run the other way.
Potency is read from the fitted curve at half-maximal effect.

The experiment is described as follows: Quantitative High-Throughput drug screen in 47 multiple myeloma cell lines against the NCATS MIPE library collection: KMS12PE_JCRB cell viability assay (AID 1918972). Also: nearly all actives have a fitted effect of over 30% in size. The conditions noted are these: KMS12PE myeloma viability, CellTiter-Glo ATP, 48 h; series mostly up to 45.8 µM. In a few lines: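 Luminescent ATP measurement with CellTiter-Glo gives viability, scaled between DMSO-only wells (100%) and media-only wells (0%). Cells, 500 per well, faced library compounds for 48 hours at 37C.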
Background: Cellular ATP, detected with luciferase, serves as a proxy for viable cell number.
Consider `CCN(CC)CCn1c(=O)c(Cc2ccc(OC)cc2)nc2ccccc21`, for which the Potency result is “inactive”.

As for `CNS(=O)(=O)Cc1ccc2[nH]cc(CCN(C)C)c2c1`, the Potency entry is “inactive”.

On to `CCCOc1ccc(C(=O)OCCN(CC)CC)cc1N`, for which the Potency entry was “inactive”.

As for `CC(C)NCC(O)c1ccc(NS(C)(=O)=O)cc1` (centres undefined), the Potency result was “inactive”.

As for `C[C@@H]1C[C@H]2[C@@H]3CCC4=CC(=O)C=C[C@]4(C)[C@@]3(Cl)[C@@H](O)C[C@]2(C)[C@@]1(OC(=O)c1ccco1)C(=O)CCl`, the Potency was 4.69 µM (active).

Take `Nc1ccc(S(=O)(=O)Nc2ccccn2)cc1`: the Potency entry was “inactive”.

Regarding `O=C(O)C1CCCN(CCC=C(c2ccccc2)c2ccccc2)C1` (centres undefined), the Potency entry was “inactive”.

For `OC(Cn1cncn1)(Cn1cncn1)c1ccc(F)cc1F`, the Potency entry was “inactive”.

Turning to `CCOC(=O)c1ccc(OC(=O)CCCCCN=C(N)N)cc1`, the Potency entry is “inactive”.

Turning to `CN(Cc1cc(Br)cc(Br)c1N)C1CCCCC1`, the Potency entry was “inactive”.

In the case of `NC(=O)c1cccc(N)c1`, the Potency entry is “inactive”.

Regarding `CC(=O)[C@H]1CC[C@H]2[C@@H]3CC=C4C[C@@H](O)CC[C@]4(C)[C@H]3CC[C@]12C`, the Potency result was “inactive”.

Regarding `CCN(C)C(=O)Oc1cccc([C@H](C)N(C)C)c1`, the Potency entry was “inactive”.

`CC[C@H](NC(C)C)[C@H](O)c1ccc(O)c2[nH]c(=O)ccc12`: the Potency result is “inactive”.

Turning to `C[C@@H]1CN(c2c(F)c(N)c3c(=O)c(C(=O)O)cn(C4CC4)c3c2F)C[C@H](C)N1`, the Potency result was “inactive”.

For `CC(C)C1CCC(C(=O)N[C@H](Cc2ccccc2)C(=O)O)CC1` (some centres undefined), the Potency entry is “inactive”.

With `CC1=NN(c2ccccc2)C(=O)C1`, the Potency entry was “inactive”.

In the case of `O=NN(CCCl)C(=O)NC1CCCCC1`, the Potency entry is “inactive”.

For `O=P(O)(O)C(O)(Cc1cccnc1)P(=O)(O)O`, the Potency result is “inactive”.
